Compound activity from PubChem.
Shown are actives, neighbours in structure and some others; about 2.3% of the full set was active somewhere.
M1 PAM: potentiates human M1 receptor response to acetylcholine | CHO-K1 hM1, Fluo-8 calcium fluorescence, ACh EC20; 0% = ACh EC20, 100% = maximal ACh | activation, % at 3 µM | 360,000 compounds, 0.088% hits | AID 588819; in the data active = activation above about 19%, passing the limit was not always enough
Target sequence (P11229 whole entry, looked up): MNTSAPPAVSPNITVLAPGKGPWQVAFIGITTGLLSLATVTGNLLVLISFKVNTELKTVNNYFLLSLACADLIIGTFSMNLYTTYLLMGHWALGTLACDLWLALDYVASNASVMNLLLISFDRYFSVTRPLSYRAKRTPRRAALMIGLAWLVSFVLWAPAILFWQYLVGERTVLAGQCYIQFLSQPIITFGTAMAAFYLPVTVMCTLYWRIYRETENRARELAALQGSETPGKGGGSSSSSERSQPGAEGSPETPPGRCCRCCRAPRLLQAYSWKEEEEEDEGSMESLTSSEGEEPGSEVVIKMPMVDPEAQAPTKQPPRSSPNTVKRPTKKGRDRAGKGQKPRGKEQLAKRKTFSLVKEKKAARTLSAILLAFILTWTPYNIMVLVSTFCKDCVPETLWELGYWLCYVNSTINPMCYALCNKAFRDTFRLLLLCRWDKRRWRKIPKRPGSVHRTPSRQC
CHO-K1 Ca antag: nonselective inhibitor or artifact in parental CHO-K1 cells; ATP-induced calcium, Fluo-8 fluorescence; inhibition, % at 3 µM; 360,000 compounds, 0.6% hits; AID 602250;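 active = inhibition above a per-plate cutoff, the plate's mean sample inhibition plus 3 SD, cut at about 24% in these data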;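 also: 0% = DMSO plus EC80 ATP and 100% = DMSO alone without ATP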
CHRM1 agonist: human M1 muscarinic receptor agonism. CHO-K1 hM1, Fluo-8 calcium fluorescence, agonist mode; 0% DMSO, 100% acetylcholine EC100. 360,000 compounds, 0.33% hits. P11229. activation, % at 3 µM. AID 588814;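 active = activation above the run's mean compound activation plus 3 SD, cut at about 16% in these data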;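 also: peak over basal fluorescence ratio within a 140 s kinetic read after compound addition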
CHO-K1 Ca ag: counter-screen for M1 agonists: effect in parental CHO-K1 cells. Fluo-8 calcium fluorescence; scaled to maximal ATP response, vehicle zero. activation, % at 3 µM. 360,000 compounds, 0.48% hits. AID 602248; in the data active = activation above about 15%;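 also: untransfected CHO-K1 host cells lacking M1 receptor as counterscreen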
CHO-K1 Ca PAM: counter-screen for M1 PAMs: effect in parental CHO-K1 cells; ATP EC20, Fluo-8 calcium fluorescence; 0% at ATP EC20, 100% at ATP max; 360,000 compounds, 0.02% hits; activation, % at 3 µM; AID 602247;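 active = activation above the run cutoff, the mean activation of all test compounds plus 3 SD, cut at about 40% in these data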;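 also: peak over basal fluorescence ratio in a 140 s read after ATP addition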
CHRM1 antagonist: human CHRM1 antagonism. P11229. CHO-K1 hM1, Fluo-8 calcium fluorescence, ACh EC80 antagonist. inhibition, % at 3 µM. 360,000 compounds, 1.3% hits;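 active = percent inhibition above its own plate's cutoff, namely the mean of that plate's compound wells plus 3 SD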;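 also: peak over basal fluorescence ratio during 140 s after agonist addition; 0% = ACh EC80 plus DMSO and 100% = DMSO alone without agonist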
* = called active by the depositor.

Screening Cc1ccc(/C=N/NC(=O)c2nnn(-c3nonc3N)c2-c2ccccc2)o1 returned M1 PAM 3, CHO-K1 Ca antag -9, CHRM1 agonist 9, CHO-K1 Ca ag 22*, CHO-K1 Ca PAM 20 and CHRM1 antagonist -5.
Screening CCOc1ccc(-n2c(SCC(N)=O)nc3c(c2=O)SCC3)cc1 returned M1 PAM 4, CHO-K1 Ca antag 0, CHRM1 agonist -2, CHO-K1 Ca ag 0, CHO-K1 Ca PAM 8 and CHRM1 antagonist -4.
COc1ccc(-n2nnnc2C(c2cccs2)N2CCN(C/C=C/c3ccccc3)CC2)cc1 (centres undefined) was read as M1 PAM -25, CHO-K1 Ca antag -16, CHRM1 agonist -7, CHO-K1 Ca ag 0, CHO-K1 Ca PAM 9 and CHRM1 antagonist 55*.
Cc1cc(NC(=O)COC(=O)c2n[nH]c3ccccc23)no1 was read as M1 PAM 1, CHO-K1 Ca antag 29*, CHRM1 agonist -1, CHO-K1 Ca ag 0, CHO-K1 Ca PAM -8 and CHRM1 antagonist -1.
Screening COC(=O)C(C)(C)ONC(=O)Nc1ccccc1 returned M1 PAM 4, CHO-K1 Ca antag -4, CHRM1 agonist -5, CHO-K1 Ca ag 0, CHO-K1 Ca PAM 6 and CHRM1 antagonist -5.
For CCN1CCN(c2ccc(NC(=O)COc3ccc(Cl)cc3C)cc2)CC1 the results were M1 PAM -27, CHO-K1 Ca antag -11, CHRM1 agonist -8, CHO-K1 Ca ag 2, CHO-K1 Ca PAM 0 and CHRM1 antagonist 100*.
N#Cc1c(N2CCOCC2)nc(-c2ccco2)c2c1CCCC2 was read as M1 PAM -1, CHO-K1 Ca antag 25*, CHRM1 agonist -2, CHO-K1 Ca ag 1, CHO-K1 Ca PAM -7 and CHRM1 antagonist 13.
`O=C(CCCN=C1NS(=O)(=O)c2ccccc21)OCC(=O)c1ccc(F)cc1` gave M1 PAM 2, CHO-K1 Ca antag 2, CHRM1 agonist 22*, CHO-K1 Ca ag 9, CHO-K1 Ca PAM 1 and CHRM1 antagonist -5.
For CN(CCOc1ccccc1)S(=O)(=O)c1ccc2oc3ccccc3c2c1 the results were M1 PAM 1, CHO-K1 Ca antag -10, CHRM1 agonist 0, CHO-K1 Ca ag 2, CHO-K1 Ca PAM 20 and CHRM1 antagonist -19.
CC(C)Oc1ccc(S(=O)(=O)N2CCOCC2)cc1NC(=O)c1ccc(Cl)c(S(=O)(=O)N2CCOCC2)c1 was read as M1 PAM 6, CHO-K1 Ca antag 5, CHRM1 agonist -3, CHO-K1 Ca ag 1, CHO-K1 Ca PAM 6 and CHRM1 antagonist -8.
Screening C=CCC(C(=O)OC)(C(=O)OC)c1ccccc1[N+](=O)[O-] returned M1 PAM -5, CHO-K1 Ca antag -18, CHRM1 agonist -4, CHO-K1 Ca ag 1, CHO-K1 Ca PAM -11 and CHRM1 antagonist 7.
Screening COc1ccc(-c2cc(C(=O)Nc3cccc(S(=O)(=O)NCc4ccco4)c3)c3ccccc3n2)cc1OC returned M1 PAM -13, CHO-K1 Ca antag -8, CHRM1 agonist -1, CHO-K1 Ca ag 7, CHO-K1 Ca PAM -4 and CHRM1 antagonist 41*.
For CCN1/C(=C/c2ccc3cc(C)cc(C)c3[n+]2CC)Sc2cc(C)ccc21 the results were M1 PAM -13, CHO-K1 Ca antag 40*, CHRM1 agonist 18*, CHO-K1 Ca ag 21*, CHO-K1 Ca PAM -11 and CHRM1 antagonist 55*.
`CCCCCCCCNCCS(=O)(=O)NC1CCCCC1` gave M1 PAM 0, CHO-K1 Ca antag -9, CHRM1 agonist 3, CHO-K1 Ca ag 1, CHO-K1 Ca PAM 23 and CHRM1 antagonist -14.
For Cc1ccccc1NC(=O)Nc1nc(C(N)C2CCCCC2)cs1 (centres undefined) the results were M1 PAM 12, CHO-K1 Ca antag -2, CHRM1 agonist 7, CHO-K1 Ca ag 3, CHO-K1 Ca PAM 15 and CHRM1 antagonist -7.
CN(Cc1ccc(OC(F)F)cc1)C(=O)c1cccc(S(=O)(=O)N2CCN(Cc3ccccc3)CC2)c1 was read as M1 PAM -14, CHO-K1 Ca antag 12, CHRM1 agonist -3, CHO-K1 Ca ag 11, CHO-K1 Ca PAM -7 and CHRM1 antagonist 33*.
For CC(C)(C(=O)N1CCC1(C)C(=O)NS(=O)(=O)c1cccc(Cl)c1)c1ccccc1 (centres undefined) the results were M1 PAM 0, CHO-K1 Ca antag 5, CHRM1 agonist -1, CHO-K1 Ca ag 0, CHO-K1 Ca PAM -6 and CHRM1 antagonist -1.
For CC(C)CCNC(=O)c1onc(CSc2ccccc2)c1C(=O)NCCC(C)C the results were M1 PAM 5, CHO-K1 Ca antag -24, CHRM1 agonist -5, CHO-K1 Ca ag 1, CHO-K1 Ca PAM 23 and CHRM1 antagonist -10.
CNc1nc2ccccc2n1CC(=O)c1ccccc1 was read as M1 PAM 4, CHO-K1 Ca antag -7, CHRM1 agonist -2, CHO-K1 Ca ag 2, CHO-K1 Ca PAM 17 and CHRM1 antagonist -6.
Screening O=C(Nc1cccc(Cl)c1)Nc1cccc(Cl)c1 returned M1 PAM -7, CHO-K1 Ca antag 21, CHRM1 agonist 5, CHO-K1 Ca ag 13, CHO-K1 Ca PAM 6 and CHRM1 antagonist 15.
Screening CC(=O)Nc1ccc(NC(=O)CSc2ccc3nnc(-c4cccnc4)n3n2)cc1 returned M1 PAM -7, CHO-K1 Ca antag -10, CHRM1 agonist -2, CHO-K1 Ca ag 0, CHO-K1 Ca PAM -8 and CHRM1 antagonist 21.
`COc1cc(OC)c(OC)cc1CN1CCCC(C(=O)c2ccc3c(c2)OCO3)C1` (centres undefined) gave M1 PAM -13, CHO-K1 Ca antag 3, CHRM1 agonist -10, CHO-K1 Ca ag 0, CHO-K1 Ca PAM -2 and CHRM1 antagonist 6.
`CC1(C)C2CCC(C2)C1(C)NC(=O)C[N+](C)(C)C` (centres undefined) gave M1 PAM 11, CHO-K1 Ca antag -7, CHRM1 agonist 5, CHO-K1 Ca ag 23*, CHO-K1 Ca PAM 1 and CHRM1 antagonist -4.
CN(C(=O)COC(=O)c1nc(-c2ccccc2)n(-c2ccccc2)n1)C1CCS(=O)(=O)C1 (centres undefined) was read as M1 PAM -21, CHO-K1 Ca antag -6, CHRM1 agonist -4, CHO-K1 Ca ag 0, CHO-K1 Ca PAM -3 and CHRM1 antagonist 64*.
For CN(C(=O)CSc1nc2ccccc2n1C)C1CCS(=O)(=O)C1 (centres undefined) the results were M1 PAM -3, CHO-K1 Ca antag 8, CHRM1 agonist -4, CHO-K1 Ca ag 0, CHO-K1 Ca PAM 16 and CHRM1 antagonist 29*.
For O=CNc1cc(-c2cccc(F)c2)cn2c(-c3ccc(F)c(Cl)c3)cnc12 the results were M1 PAM 5, CHO-K1 Ca antag 6, CHRM1 agonist 1, CHO-K1 Ca ag 0, CHO-K1 Ca PAM 3 and CHRM1 antagonist 1.
